BRCT inh red – BRCT-phosphoprotein interaction inhibition (red fluorophore); BRCT-phosphopeptide binding, red fluorescence polarization; 0.03% of 75,000 active; Potency, µM (titrated, usually from 76.9 µM), inactives show at the top dose activity change, negative = inhibition, most hits filed as inhibitors; AID 892; further: on the % scale 0 is the no-effect control and ±100 the full control effect
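Fluorescence polarization: 100 nM His-tagged BRCA1 BRCT with 100 nM TAMRA-labelled phospho-BACH1 decapeptide, phosphate buffer pH 7.3 with 150 mM NaCl, DTT, 0.01% Tween 20; 12 min RT. Binding inhibition seen as FP decrease.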
Tau filament bind – binds recombinant human tau filaments; P10636; AID 596; 2% of 71,000 active; recombinant tau filaments, thioflavin S fluorescence, 15 h; filaments grown with octadecylsulfate alongside compound; Potency, µM (highest dose often 57.1 µM), for inactives: top-dose activity change, negative = inhibition;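 further: potency means the concentration at half of the fitted maximal effect; on the % scale 0 is the no-effect control and ±100 the full control effect; actives lower thioflavin S fluorescence by blocking filaments or displacing dye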
Target sequence (P10636 whole entry, looked up): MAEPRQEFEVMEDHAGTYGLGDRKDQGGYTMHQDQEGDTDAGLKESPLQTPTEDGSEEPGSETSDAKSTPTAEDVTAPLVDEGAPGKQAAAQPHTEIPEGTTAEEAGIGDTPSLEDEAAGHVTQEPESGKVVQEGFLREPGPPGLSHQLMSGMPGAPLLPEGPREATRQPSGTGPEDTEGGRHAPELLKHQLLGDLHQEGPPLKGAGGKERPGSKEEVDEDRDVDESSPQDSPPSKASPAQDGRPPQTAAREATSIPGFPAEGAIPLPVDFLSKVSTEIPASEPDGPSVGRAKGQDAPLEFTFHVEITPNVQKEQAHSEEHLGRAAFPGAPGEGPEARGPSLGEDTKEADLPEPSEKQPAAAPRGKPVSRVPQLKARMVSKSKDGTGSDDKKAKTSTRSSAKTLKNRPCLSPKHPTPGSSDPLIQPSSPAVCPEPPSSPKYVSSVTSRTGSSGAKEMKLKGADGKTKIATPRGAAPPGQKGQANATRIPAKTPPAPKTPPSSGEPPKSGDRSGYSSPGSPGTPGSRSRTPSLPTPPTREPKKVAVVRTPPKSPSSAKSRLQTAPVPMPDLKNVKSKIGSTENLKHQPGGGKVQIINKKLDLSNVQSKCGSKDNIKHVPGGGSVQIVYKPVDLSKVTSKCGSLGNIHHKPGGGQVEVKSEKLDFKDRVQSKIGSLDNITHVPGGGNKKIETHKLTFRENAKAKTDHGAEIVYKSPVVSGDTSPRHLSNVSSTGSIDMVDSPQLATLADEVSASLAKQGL
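Tau 2 uM in ThS buffer dispensed; compound added; 60 uM ODS added (finals 1 uM tau, 30 uM ODS); 15 h 37 C; fluor ex450/em510.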
TsaE inh – YjeE (TsaE) inhibition, E. coli; 0.05% of 71,000 active; AID 605; P0AF67; purified YjeE enzyme, qHTS inhibition assay; Potency, µM
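Purified YjeE (10 uM) with BODIPY Texas Red-labeled ADP probe (2 uM); compounds pin-transferred, 15 min at room temperature. Binding inhibition read as decreased fluorescence polarization; ADP titration as control.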
BRCT inh green – BRCA1 BRCT-phosphoprotein interaction inhibition; 0.05% of 75,000 active; Potency, µM (series often up to 76.9 µM), for the others: top-dose activity change, negative = inhibition, most hits filed as inhibitors; BRCA1 BRCT-phosphopeptide binding, green fluorescence polarization; P38398;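 further: potency means the concentration at half of the fitted maximal effect; plate controls were peptide without protein for full effect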
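Compounds were incubated for 12 min at room temperature with a complex of 100 nM fluorescein-tagged pBACH1 decapeptide and 250 nM His-tagged BRCT protein. Buffer was phosphate pH 7.3 with EDTA, DTT and Tween 20. Disruption of binding lowers the polarization signal.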
Pol III holo inh – inhibitors of bacterial DNA polymerase III holoenzyme; AID 603; Potency, µM (top dose mostly 57.1 µM), inactives show at the top dose activity change, negative = inhibition; 0.25% of 71,000 active; reconstituted DNA polymerase III holoenzyme replication, biochemical; further: potency means the concentration at half of the fitted maximal effect; on the % scale 0 is the no-effect control and ±100 the full control effect
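Reconstituted *E. coli* holoenzyme (0.35 nM Pol III, 1 nM beta, 154 nM SSB, 2 nM primase) was preincubated with compound for 15 min at RT. Synthesis on 1.4 nM ssM13Gori ran 35 min, then was stopped with PicoGreen/EDTA and read as dsDNA fluorescence.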
15-hLO inh – inhibitors of human 15-lipoxygenase (ALOX15) | purified 15hLO-1, xylenol orange hydroperoxide absorbance | Potency, µM (top dose mostly 57.1 µM), without a hit: at the highest dose activity change, negative = inhibition, most hits filed as inhibitors | 1.4% of 74,000 active; further: potency means the concentration at half of the fitted maximal effect; on the % scale 0 is the no-effect control and ±100 the full control effect; nearly all actives have a fitted effect of over 55% in size
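Readout: Fe(III)-xylenol orange absorbance, 573-to-405 nm ratio as reaction progress. Enzyme 40 nM purified human 15hLO-1, substrate 50 uM arachidonic acid, 6 min RT after 15 min compound preincubation; Hepes pH 7.5 buffer with Triton X-100.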
* hit, by the source's call; i = inactive; ? = inconclusive; · = not tested or not shown; [ ] = another dose, or the depositor's remark. Sampled rows, rich in hits. Any-hit rate of the full collection: about 3.3%. The call rests on the fitted dose curve; in most records, active means well fitted curve in the direction sought with a large enough effect; inconclusive means small, poorly fitted or top-dose-only effect, or another doubt; inactive means no such curve, though single readings can be large; an effect the other way counts as inactive or inconclusive.

SMILES	BRCT inh red	Tau filament bind	TsaE inh	BRCT inh green	Pol III holo inh	15-hLO inh
COc1ccc(CCNC(=O)c2cc3c(=O)n4cccc(C)c4nc3n(Cc3ccncc3)c2=N)cc1	0%	3.2µM*	i	0%	2%	-2%
COc1cccc(Cn2c(=O)c(-c3ccc(F)c(F)c3)nc3cncnc32)c1	1%	10µM*	i	1%	-10%	?
O=C1C2=CC[C@H]3C(=O)N(c4cccc(Oc5ccccc5)c4)C(=O)[C@@H]3[C@@H]2[C@H](O)[C@@H]2O[C@H]12	1%[15.4 µM]	·	·	-1%[15.4 µM]	·	-3%[11.4 µM]
Cc1ccc2[nH]c(=S)cc(C)c2c1	0%	5%	i	0%	-4%	3.2µM*
COc1cc(=O)n(C)c2c(OCC(O)C(C)(C)O)cccc12 (stereo unspecified)	1%	·	·	3%	·	11%[25.6 µM]
Cc1ccccc1-c1nc2cc(N)ccc2o1	1%	-12%	i	-1%	-6%	6%
Cc1cc(N2CCOCC2)c2c(N)c(Br)cc(C)c2n1	-1%	3.2µM*	i	-2%	4%[11.4 µM]	0%[11.4 µM]
O=c1c(-c2ccc(F)cc2)nc2cnc(Oc3ccccc3)nc2n1C[C@H]1CCCO1	-3%	20µM*	i	-4%	-1%	1%
S=c1ccss1	2%	·	·	-2%	·	7.9µM*
c1coc(CN=C2NC(=NCc3ccco3)c3ccccc32)c1	-1%	10µM*	i	5%	38%	-5%
CC(C)N1C(=O)CCC1C(=O)N1CCC(Cc2ccccc2)CC1 (stereo unspecified)	1%	2%	i	1%	-2%	1%
COc1ccc2nc(C)cc(Nc3ccc(N4CCOCC4)cc3)c2c1	0%	5µM*	i	1%	-22%	-7%
COc1cccc(C2CC(=O)N3CN(c4ccccc4F)CSC3=C2C#N)c1 (stereo unspecified)	0%	-14%	i	-1%	-2%	?
CCOC(=O)Nc1ccc2c(c1)N(C(=O)N1CCN(C)CC1)c1ccccc1S2	-1%	16µM*	i	-4%	1%	-13%
O=C(CSc1ccccc1Cl)c1ccco1	0%	3%	i	0%	-2%	-23%
CCn1c2ccccc2c2nnc(SCc3ccccc3)nc21	0%	-22%	i	-1%	-3%	-4%
COC(=O)c1ccc(C(NC(=O)OCc2ccccc2)/C(F)=C/[C@@H](C)C(=O)NCCc2c[nH]c3ccc(OC)cc23)cc1 (stereo partly specified)	0%	39%	i	0%	-2%	-11%
NS(=O)(=O)c1ccc(N=Nc2ccc(O)c(C(=O)O)c2)cc1	-2%[15.4 µM]	0%[11.4 µM]	i	-5%[15.4 µM]	-10%[11.4 µM]	-22%[11.4 µM]
COc1ccc(OC)c(Nc2cc(C(=O)NCCCN3CCOCC3)c3ccccc3n2)c1	-2%	10µM*	i	-10%	-5%	?
O=C1c2c(O)cc(O)cc2O[C@@H](c2ccc(O)c(O)c2)[C@H]1O	1%	-8%	i	-2%	-1%	13µM*
COc1cccc(Cn2c(=O)c(C)nc3cnc(N4CCNCC4)nc32)c1	0%	0%	i	9%	-10%	14%
CC(=O)C1=C(C)NC(SCSc2ccccc2)=C(C#N)C1c1cccnc1 (stereo unspecified)	0%	-13%	i	2%	-1%	0.32µM*
CCCN=Cc1sc2ccc(OCC)cc2c1O	-1%	16µM*	i	0%	2%	-25%
COCCNc1nc(-c2ccccc2OC)nc2ccccc12	-2%	?	i	-1%	-1%	?
Cc1cc(N)c2cc(OCCOc3ccc4nc(C)cc(N)c4c3)ccc2n1	1%[15.4 µM]	·	·	-2%[15.4 µM]	·	18%[11.4 µM]
SMILES	BRCT inh red	Tau filament bind	TsaE inh	BRCT inh green	Pol III holo inh	15-hLO inh
c1ccc(B2OC[C@@H]3OB(c4ccccc4)O[C@H]([C@@H]4COB(c5ccccc5)O4)[C@@H]3O2)cc1	2%[15.4 µM]	-6%[11.4 µM]	i	-3%[15.4 µM]	-11%[11.4 µM]	10%[11.4 µM]
Nc1[nH]nc2nc3ccccc3nc12	0%	40µM*	i	-1%	-9%	-8%[25.6 µM]
FC(F)(F)c1cc(CN2CC3(CCNCC3)C2)cc(C(F)(F)F)c1	1%	13µM*	i	-5%	-4%	3%
C=CCn1c(SCC(=O)Nc2cccc(C)c2)nnc1-c1cnccn1	-1%	-14%	i	-1%	-10%	5%
CCOc1ccc2noc3c2c1C(=O)c1ccccc1-3	-1%	i	i	4µM*	244%	-1%
O=C(O)CCn1cnc2c(=S)nc[nH]c21	1%[15.4 µM]	-14%[11.4 µM]	i	0%[15.4 µM]	12%[11.4 µM]	-2%[11.4 µM]
O=c1c2c3nc4ccccc4nc3n(-c3cccc(F)c3)c2ncn1Cc1ccc2c(c1)OCO2	2%	3.2µM*	i	1%	1%	-5%
O=C1c2ccccc2C(O)N1Cc1ccco1 (stereo unspecified)	-1%	6%	i	0%	-6%	-4%
N#CC1=C2SCN(c3ccccc3)CN2C(=O)CC1c1cccs1 (stereo unspecified)	-1%	-8%	i	0%	-6%	4µM*
CC1Cc2ccccc2N1Cc1nc2scc(-c3cccs3)c2c(=O)[nH]1 (stereo unspecified)	1%	13µM*	i	-4%	-7%	-20%
COc1ccc(-c2nc3cnc(OC)nc3n(-c3ccc(OC)cc3)c2=O)cc1	-1%	19%	i	-1%	-6%	-1%
COc1ccc(OC)c(NC2=NC3(CCCC3)N=C(N)N2)c1	0%	3%	i	1%	2%	-4%
CC(=O)c1ccc(O)c(CN(C2CCCCC2)C2CCCCC2)c1O	-1%[15.4 µM]	4%[11.4 µM]	i	0%[15.4 µM]	-15%[11.4 µM]	-10%[11.4 µM]
O=C(Nc1ccc2c(c1)OCO2)C1(S(=O)(=O)c2ccc(Cl)cc2)CC1	-3%	16µM*	i	0%	-3%	-3%
Cn1c(/N=C/c2c(O)ccc3ccccc23)nc2ccccc21	-1%	?	i	0%	-8%[11.4 µM]	4µM*
O=C1CSC(=S)N1/N=C\c1ccc(Cl)c([N+](=O)[O-])c1	-1%[15.4 µM]	4µM*	i	-2%[15.4 µM]	-4%[11.4 µM]	2%[11.4 µM]

High-throughput results as filed in PubChem.
